Screening results from PubChem BioAssay.
This is one part of a sample in which hits are shown more often than they occur.
AmpC inh no detg = blocks E. coli AmpC beta-lactamase in detergent-free assay; P00811; AmpC nitrocefin hydrolysis, absorbance 480 nm, 0.0001% Triton; Potency, µM (titrated, usually from 57.1 µM), for inactives: at the highest dose activity change, negative = inhibition, hits mostly inhibitors; 330,000 tested, 0.52% active;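 note: potency is the fitted concentration of half-maximal effect; plate controls were no compound for no effect and no enzyme for full effect; nearly all actives have a fitted effect of over 20% in size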
Target sequence (P00811 whole entry, looked up): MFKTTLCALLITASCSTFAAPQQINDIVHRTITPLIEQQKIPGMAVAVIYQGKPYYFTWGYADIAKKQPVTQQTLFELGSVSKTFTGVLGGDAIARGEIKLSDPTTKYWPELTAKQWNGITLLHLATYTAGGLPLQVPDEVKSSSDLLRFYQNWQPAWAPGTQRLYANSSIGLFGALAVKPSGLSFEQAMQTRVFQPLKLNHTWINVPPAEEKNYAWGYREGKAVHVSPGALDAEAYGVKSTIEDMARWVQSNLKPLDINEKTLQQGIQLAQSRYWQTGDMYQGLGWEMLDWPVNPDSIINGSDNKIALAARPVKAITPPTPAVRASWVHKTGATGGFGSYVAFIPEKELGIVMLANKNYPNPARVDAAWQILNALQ
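AmpC (5.3 nM in the dispensed reagent) in 20 mM phosphate pH 7.0 with 0.01% (detergent screen) or 0.0001% Triton X-100 was preincubated with compounds for 15 min at room temperature. Nitrocefin was then added from an 800 uM solution, and hydrolysis was followed at 480 nm.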
CHX counter = counter-screen hit for Shiga toxin inhibitors, cycloheximide | cell reporter, cycloheximide protein synthesis inhibition counterscreen | 300,000 tested, 12% active | max response, %; in the data active = max response mostly above about 13%, no sharp cut-off; inactive = mostly below about 14%; note: read at 38.3 µM for the half of the compounds with a filed dose; 0% is about no effect
NS1 inh = inhibitors of influenza NS1 protein function | Potency, µM (top dose mostly 46.1 µM), for the others: top-dose activity, positive = more growth | 270,000 tested, 0.4% active | AID 2326; calls by dose curve; note: potency is the fitted concentration of half-maximal effect; actives are rising curves; nearly all actives have a fitted effect of over 50% in size
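A cell-based growth assay was used: compounds that relieve NS1-induced slow growth of budding yeast raise OD600. Assay medium was yeast nitrogen base with ammonium sulphate and -URA supplement, pH 6.0, with 2% galactose.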
AmpC detergent = AmpC beta-lactamase inhibition with detergent present; Potency, µM (top dose mostly 114 µM), inactives show at the highest dose activity change, negative = inhibition, most hits filed as inhibitors; AmpC hydrolysis of nitrocefin, absorbance 480 nm, 0.01% Triton; 370,000 tested, 0.041% active;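 note: potency is the fitted concentration of half-maximal effect; 0% = no-compound wells and -100% = no-enzyme wells; nearly all actives have a fitted effect of over 25% in size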
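20 mM phosphate pH 7.0 + 0.01% (detergent screen) or 0.0001% Triton X-100; 5.3 nM AmpC reagent; cpd preinc 15 min RT; nitrocefin (800 uM stock) to start; A480 q20 s × 4 min; Activity was normalised to no-enzyme and no-compound control wells.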
Shiga toxin inh = Shiga toxin inhibition. Vero cells, Shiga toxin protein synthesis inhibition reporter. inhibition, % at 38.7 µM. 290,000 tested, 9.2% active. AID 2315; in the data active = inhibition mostly above about 28%, no sharp cut-off; inactive = mostly below about 43%; note: 0% is about no effect
Active calls of the source: *; ? = inconclusive; . = no result shown; + = active, no number; [ ] = another dose, or the depositor's remark. Unless noted, calls come from the whole dose curve; as a rule, active = well fitted curve in the direction sought with a large enough effect; inconclusive = small, poorly fitted or top-dose-only effect, or another doubt; inactive = no such curve, though single readings can be large; an effect the other way counts as inactive or inconclusive.

SMILES	AmpC inh no detg	CHX counter	NS1 inh	AmpC detergent	Shiga toxin inh
C/C(CC(=O)Nc1ccc2c(c1)OCCO2)=N\NC(=O)c1ccccc1F	-2.7%	29.5*	-5.7%	-2.9%	78.9*
CCOC(=O)CC(=O)CSc1ncnc2c1cnn2-c1ccccc1	-8.9%	58.2*	0.8%	-12.0%	81.5*
Cc1ccc2cc3c(NC(=O)C(C)C)nn(C)c3nc2c1	-3.4%	-6.5	-10.6%	?	-13.8
Cc1cc(=O)oc2cc(OCC(=O)NC3CC(C)(C)NC(C)(C)C3)ccc12	-20.7%	-4.2	-12.1%	1.4%	-2.8
CC(=O)NC1C(OCc2ccccc2)OC(CO)C(OC(C)=O)C1OC(C)=O (configuration not stated)	-1.7%	-4.3	0.5%	-8.5%	-5.7
CSc1nsc(SCC(=O)Nc2ccc(F)cc2)n1	-41.4%	9.1	-24.1%	?	42.1
CCOC(=O)C(=O)c1c(C)cc2ccccn12	3.5%[11.4 µM]	23.1*	.	?	47.2*
Cc1ccc(-c2cc(C(=O)N/N=C/c3ccccc3)n[nH]2)o1	-31.8%	24.9*	8.1%	3.5%	81.9*
Nc1ccc(/C=C/C(=O)c2ccco2)cc1	-46.8%	68.7*	-4.6%	-8.2%	+
Clc1ccsc1-c1csc(-c2cccnc2)n1	-8.9%	33.2*	-160.2%	0.2%	35.1
CC(C)c1ccc(NC(=O)c2cccn2-c2nnc(N3CCCCC3)s2)cc1	.	.	.	3.0%	.
CN(C)/C=C/c1onc(-c2ccccc2Cl)c1C#N	-56.2%	42.0*	.	-7.9%	69.3*
COc1ccccc1Nc1nc(N)nc(CSc2nncn2C)n1	-14.8%	0.8	-3.5%	-9.9%	-30.5
CC(=O)N/N=C(\C)c1ccc2c(c1)OCCO2	-11.3%	7.3	.	2.1%	12.0
CS(=O)(=O)c1ccc(Cl)c(NC(=O)COC(=O)CCCN2C(=O)c3cccc4cccc(c34)C2=O)c1	24.1%	.	.	-18.3%	.
O=C1Nc2ccccc2[C@]1(O)Cc1ccccn1	.	.	-2.8%	.	.
CCCCOC(=O)Nc1ccc(C(C)C)cc1	-24.5%	40.1*	-3.4%	?	86.2*
Cc1ccc(O)c(C(=O)/C=C/c2ccc3c(c2)OCCCO3)c1	-15.7%	80.8*	-47.5%	-3.7%	154.8*
COc1ccc(OCC(=O)Nc2cc(OC)ccc2N2CCCCC2)cc1	-5.5%	-2.5	-1.5%	4.7%	3.4
CC12CCC(C(=O)Nc3cc(Cl)ccc3Cl)(C/C1=N\O)C2(C)C (configuration not stated)	-2.0%	7.1	-16.4%	?	-5.9
CC1CC(C)CN(S(=O)(=O)c2ccc3c(c2)CC(C)N3C(=O)C2CC2)C1 (configuration not stated)	54.5%	-2.0	-13.2%	-5.5%	-1.8
N#Cc1ccc(C(=O)Nc2ccc([N+](=O)[O-])cc2)c(F)c1	-26.6%	7.8	4.0%	4.8%	52.0*
O=C(COc1ccccc1C(=O)NCc1ccccc1)Nc1ccccc1	-33.3%	.	.	-3.6%	.
O=C(Cn1ncn2cccc2c1=O)NCc1cccc(Br)c1	.	.	.	-2.5%	.
CCn1cc(S(=O)(=O)c2ccc(OC)cc2)c(=O)c2cc(F)c(N3CCC(C)CC3)cc21	.	.	.	17.0%	.
SMILES	AmpC inh no detg	CHX counter	NS1 inh	AmpC detergent	Shiga toxin inh
COc1ccc(NC(=O)c2cccs2)cc1O	-3.8%	57.9*	-82.6%	-1.5%	69.9*
CCOc1ccc(CNC(=O)C2=Cc3cc(Br)ccc3OC2)cc1OC	.	.	.	-6.5%	.
CC(C)(C)c1ccc(N2C[C@@H](COc3ccc(C(=O)O)cc3)CC2=O)cc1	.	10.7	.	.	25.4
Cc1ccc(NC2c3ncccc3C(=O)N2c2ccccc2C)cc1C (configuration not stated)	-1.8%	21.6*	-7.1%	-14.5%	71.6*
COc1ccccc1-c1ccc(SCc2ccccc2)nn1	-31.7%	37.9*	.	?	76.5*
O=C(c1ccccc1F)N1CCCc2ccccc21	-10.0%	28.8*	-26.4%	-9.2%	55.3*
CCCC1CC(C)(c2csc(Nc3ccc(OCC)cc3)n2)OC1=O (configuration not stated)	-21.8%	19.7*	-2.6%	?	60.5*
O=C(CSc1ccc(-c2ccccn2)nn1)c1ccc(F)cc1	-56.6%	33.2*	.	-1.2%	51.0*
O=C(CCSc1ccccc1)Nc1ccccc1C(=O)N1CCCC1	-1.4%	5.4	4.4%	18.6%	-5.9
CS(=O)(=O)c1cccc(C(=O)OCC(=O)c2ccc3c(c2)OCCO3)c1	-19.1%	.	.	-9.8%	.
CCc1ccc(S(=O)(=O)/N=C2\C=C(NS(=O)(=O)c3ccccc3)C(=O)c3ccccc32)cc1	-47.8%	29.5*	-5.0%	3.1%	44.4*
CCOC(=O)N1CCN(C(=O)CSCC(=O)Nc2nc(-c3ccc(OC)cc3)cs2)CC1	69.1%	10.2	-10.6%	1.8%	-3.1
CCC(=O)NC1=C(Cl)C(=O)C(NC(=O)CC)=C(Cl)C1=O	-25.2%	14.0*	2.2%	?	5.2
COc1ccccc1-c1ccc(SCC(=O)NCc2ccc3c(c2)OCO3)nn1	-0.6%	-5.6	.	0.3%	2.7
Cc1scc(C(=O)N/N=C/c2ccc(Cl)s2)c1C	-25.1%	46.8*	-5.4%	-3.6%	50.1*
CCc1ccc(N(CC(=O)NC(C)C)C(=O)CCC(=O)Nc2nccs2)cc1	-11.1%	-6.6	0.2%	-9.3%	32.0
C/C(=N\Nc1ccc(Cl)c(C(=O)O)c1)c1ccc(Br)s1	-14.2%	59.4*	-43.5%	-18.0%	152.8*
CCOc1ccccc1CNC(=O)c1ccc(NC(=O)C2=CSCCO2)cc1	-20.1%	18.1*	-13.3%	-0.4%	28.2
CC1=CN2C(=N)/C(=C/c3ccc(Sc4ccc(Cl)cc4)o3)C(=O)N=C2S1	-29.4%	4.1	0.0%	-12.1%	-3.3
CCOC(=O)c1c(S(=O)(=O)N2CCC(C(=O)NCc3ccccc3Cl)CC2)c(C)n(C)c1C	.	.	.	8.2%	.
CCOC(=O)c1nn(-c2ccc(F)cc2)cc1O	-17.7%	52.2*	.	5.7%	115.4*
CC1=C(C(=O)Nc2ccccc2)C(c2cccs2)n2nc(SCc3ccccc3)nc2N1 (configuration not stated)	.	.	.	5.5%	.
CN(C)CCNc1oc(/C=C/c2ccccc2)nc1C#N	-16.7%	22.8*	5.9%	-19.8%	22.5
CCCCn1nc2cc(C(=O)N[C@H](C)C3CCCCC3)ccc2c1OCC	15.1%	-2.8	2.6%	-0.8%	9.3
Cc1ccc(N2C(=O)NC(C(F)(F)F)(C(F)(F)F)C3=C2CC(C)(C)CC3=O)cc1	0.0%	-2.6	3.2%	0.0%	-6.3
Cc1ccc(NC(=O)Nc2ccc3c(c2)OCO3)nc1	-15.1%	21.5*	6.0%	6.5%	80.3*
CCOC(=O)N1CCC(NC(=O)CN(c2ccc(C(C)C)cc2)S(=O)(=O)c2c(C)nn(C)c2C)CC1	184.7%	-1.8	6.0%	-3.1%	-6.0
O=[N+]([O-])c1cccc(/C=N/N=C\c2ccccc2)c1	-15.7%	36.2*	6.4%	-0.2%	56.2*
